Test results: paper PMC7826789 (International Journal of Molecular Sciences, 2021)

Legend:
Details in all cases: Compound Concentration (nM):1000
ROCK2 = system: ROCK2
ROS1 = system: ROS1
[1] = system: RPS6KA4(Kin.Dom.1-N-terminal)
[2] = system: RPS6KA4(Kin.Dom.2-C-terminal)
[3] = system: RPS6KA5(Kin.Dom.1-N-terminal)
[4] = system: RPS6KA5(Kin.Dom.2-C-terminal)
[5] = system: T1, RSK1(Kin.Dom.1-N-terminal)
T1 construct: gene RPS6KA1

[6] = system: T2, RSK1(Kin.Dom.2-C-terminal)
T2 construct: gene RPS6KA1

[7] = system: T3, RSK2(Kin.Dom.1-N-terminal)
T3 construct: gene RPS6KA3

[8] = system: T4, RSK2(Kin.Dom.2-C-terminal)
T4 construct: gene RPS6KA3

[9] = system: T5, RSK3(Kin.Dom.1-N-terminal)
T5 construct: gene RPS6KA2

[10] = system: T6, RSK3(Kin.Dom.2-C-terminal)
T6 construct: gene RPS6KA2

[11] = system: T7, RSK4(Kin.Dom.1-N-terminal)
T7 construct: gene RPS6KA6

[12] = system: T8, RSK4(Kin.Dom.2-C-terminal)
T8 construct: gene RPS6KA6

S6K1 = system: T9, S6K1
T9 construct: gene RPS6KB1

SBK1 = system: SBK1
SGK2 = system: SGK2
SGK3 = system: SGK3
SGK = system: T10, SGK
T10 construct: gene SGK1

SIK2 = system: SIK2
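Further: KINOMEscan scanMAX binding as percent activity remaining versus control; lower means stronger binding.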

Row | Structure (SMILES) | Percent Control (ROCK2) | Percent Control (ROS1) | Percent Control [1] | Percent Control [2] | Percent Control [3] | Percent Control [4] | Percent Control [5] | Percent Control [6] | Percent Control [7] | Percent Control [8] | Percent Control [9] | Percent Control [10] | Percent Control [11] | Percent Control [12] | Percent Control (S6K1) | Percent Control (SBK1) | Percent Control (SGK2) | Percent Control (SGK3) | Percent Control (SGK) | Percent Control (SIK2)
1 | NS(=O)(=O)c1ccc(Nc2ncc(-c3ccccc3)o2)cc1 [GW572399X] | 91% | 100% | 100% | 89% | 100% | 100% | 100% | 100% | 98% | 98% | 100% | 100% | 96% | 100% | 100% | 100% | 93% | 60% | 48% | 100%
2 | COc1cccc(-c2c[nH]c3c(N/N=C/c4ccncc4)ncnc23)c1 [GW814408X] | 73% | 100% | 100% | 62% | 100% | 100% | 88% | 77% | 75% | 100% | 100% | 100% | 49% | 100% | 84% | 83% | 38% | 59% | 22% | 17%
3 | CC1=C(C(=O)Nc2ccc3[nH]ncc3c2)C(c2ccc3ccccc3c2)CC(=O)N1 (stereo not shown) [GSK270822A] | 0% | 81% | 100% | 91% | 100% | 64% | 91% | 99% | 72% | 75% | 84% | 100% | 67% | 95% | 67% | 48% | 69% | 42% | 69% | 86%
4 | NS(=O)(=O)c1ccc(N/N=C2\C(=O)Nc3ccc(-c4cnco4)cc32)cc1 [GW276655] | 2.5% | 96% | 65% | 94% | 97% | 39% | 100% | 100% | 79% | 79% | 100% | 87% | 61% | 90% | 100% | 76% | 76% | 53% | 38% | 100%
5 | CCS(=O)(=O)c1ccc(OC)c(Nc2ncc(-c3cccc(OC)c3)o2)c1 [GW580509X] | 88% | 92% | 100% | 100% | 100% | 100% | 100% | 100% | 100% | 100% | 100% | 100% | 94% | 100% | 100% | 100% | 100% | 91% | 100% | 91%
6 | Cl.O=S1CCN(Cc2ccc(-c3ccc4ncnc(Nc5ccc(OCc6ccccc6)c(F)c5)c4c3)o2)CC1 [GW576924A] | 94% | 100% | 100% | 100% | 100% | 100% | 100% | 100% | 100% | 100% | 100% | 100% | 97% | 100% | 97% | 100% | 100% | 78% | 100% | 81%
7 | COc1cc(N2CCN(C(C)C)CC2)ccc1Nc1nc(Nc2ccc(F)cc2C(=O)NC[C@@H](O)CO)c2cc[nH]c2n1 [GSK1392956A] | 100% | 52% | 100% | 33% | 100% | 47% | 27% | 78% | 5.7% | 100% | 67% | 72% | 55% | 86% | 94% | 64% | 100% | 91% | 99% | 100%
8 | COc1cc2ncn(-c3cc(O[C@H](C)c4ccccc4Cl)c(C(N)=O)s3)c2cc1OC [GSK237701A] | 83% | 92% | 92% | 68% | 100% | 72% | 96% | 87% | 50% | 77% | 100% | 90% | 45% | 94% | 68% | 83% | 87% | 75% | 90% | 65%
9 | Nc1ncnc2occ(-c3ccc(NC(=O)Nc4cc(C(F)(F)F)ccc4F)cc3)c12 [GW770249X] | 27% | 56% | 100% | 92% | 55% | 100% | 100% | 100% | 89% | 98% | 66% | 59% | 87% | 100% | 21% | 100% | 100% | 83% | 100% | 100%
10 | Cl.O=C(O[C@H]1CN[C@H](C#Cc2cc3ncnc(Nc4ccc5c(cnn5Cc5ccccc5)c4)c3s2)C1)N1CCOCC1 [GSK200398A] | 84% | 73% | 97% | 88% | 100% | 100% | 96% | 97% | 95% | 93% | 92% | 89% | 80% | 83% | 100% | 100% | 97% | 99% | 99% | 69%
11 | O=C1Nc2ccc(C(=O)c3ccco3)cc2C1=Cc1cc(Cl)c(O)c(Cl)c1 [GW406108X] | 45% | 100% | 100% | 49% | 100% | 67% | 78% | 16% | 26% | 85% | 74% | 51% | 53% | 32% | 74% | 100% | 100% | 74% | 83% | 100%
12 | O=C(Nc1n[nH]c2nc(-c3ccc(O)cc3)c(Br)cc12)C1CC1 [SB-725317] | 98% | 91% | 100% | 1.2% | 100% | 43% | 100% | 100% | 65% | 97% | 96% | 100% | 19% | 100% | 100% | 100% | 100% | 88% | 100% | 100%
13 | Cl.O=C(Nc1ccc(Oc2ccc3[nH]c(NC(=O)c4ccco4)nc3c2)cc1)Nc1cc(C(F)(F)F)ccc1F [GW683134A] | 57% | 61% | 100% | 82% | 95% | 75% | 100% | 100% | 100% | 100% | 92% | 100% | 100% | 100% | 43% | 100% | 100% | 100% | 100% | 100%
14 | CC1=C(C(=O)Nc2ccc3[nH]ncc3c2)C(c2ccc(Cl)c(Cl)c2)CC(=O)N1 (stereo not shown) [GSK299115A] | 0.1% | 98% | 100% | 82% | 100% | 60% | 100% | 81% | 75% | 89% | 100% | 89% | 69% | 80% | 67% | 73% | 81% | 48% | 72% | 87%
15 | Cl.O=C(Nc1ccc(Oc2ccc3[nH]c(NC(=O)c4ccccc4)nc3c2)cc1)Nc1cc(C(F)(F)F)ccc1F [GW709042A] | 85% | 67% | 100% | 77% | 100% | 88% | 100% | 100% | 100% | 90% | 100% | 100% | 99% | 100% | 52% | 100% | 100% | 90% | 100% | 100%
16 | NS(=O)(=O)c1ccc(N/N=C2\C(=O)Nc3ccc(C(=O)NCCc4c[nH]cn4)cc32)cc1 [GW300660X] | 40% | 100% | 100% | 80% | 100% | 100% | 100% | 100% | 54% | 100% | 100% | 100% | 45% | 100% | 76% | 100% | 100% | 12% | 26% | 100%
17 | COc1cc(C=NNc2ncnc3c2cnn3-c2ccccc2)ccc1O [GW513184X] | 88% | 99% | 100% | 82% | 100% | 85% | 100% | 100% | 88% | 71% | 100% | 100% | 90% | 100% | 100% | 100% | 66% | 85% | 50% | 61%
18 | COc1cccc(-n2ncc3c(N/N=C/c4ccncc4)ncnc32)c1 [GW784752X] | 84% | 100% | 100% | 70% | 100% | 100% | 94% | 100% | 100% | 86% | 100% | 98% | 94% | 100% | 93% | 63% | 83% | 77% | 57% | 75%
19 | COc1cc2ncnc(Nc3ccc4c(cnn4Cc4ccccc4)c3)c2cc1OC.Cl [GW282449A] | 100% | 89% | 42% | 93% | 84% | 100% | 100% | 100% | 100% | 99% | 100% | 100% | 92% | 100% | 100% | 100% | 100% | 100% | 100% | 68%
20 | CCS(=O)(=O)c1ccc(OC)c(Nc2ncc(-c3cccc(F)c3)o2)c1 [GW621970X] | 100% | 90% | 100% | 94% | 100% | 100% | 100% | 100% | 100% | 83% | 100% | 100% | 100% | 100% | 93% | 100% | 100% | 98% | 100% | 63%
